Source: PubChem
An excerpt weighted towards active compounds, which were near 1.6% of everything screened.
KCNQ2 pot – KCNQ2 (rat) channel potentiation; CHO-K1 KCNQ2, FluxOR thallium flux fluorescence; hits give high values; O88943; 310,000 tested, 0.54% active; B-score at 10 µM;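 active means fluorescence ratio B-score at least 3 SD of library B-scores, with initial fluorescence B-score within 3 of them, cut at about 5.3 in these data; same plate scores as AID 2156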;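 further: B-score of peak minus minimum over baseline fluorescence ratio after K+ and Tl+ stimulus; positive B-score means potentiation of KCNQ2 with more thallium influx and brighter signal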
KCNQ2 block – inhibitors of rat KCNQ2 potassium channel; CHO-K1 KCNQ2, FluxOR thallium flux, 20 min; hits give low values; O88943; B-score at 10 µM; 310,000 tested, 1.1% active;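 active means fluorescence ratio B-score at most minus 3 library SDs, with starting brightness B-score within 2 library SDs, cut at about -5.5 in these data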
Kir21 conf inh – confirmation of mouse Kir2.1 potassium channel inhibitors; shares compounds with KCNQ2 pot; Kir2.1-expressing cells, FluxOR thallium flux fluorescence; hits give low values; Tl flux remaining, % of negative control (hits give low values), % at 10 µM; 2,300 tested, 41% active; AID 2032;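 active means Primary-screen hit whose thallium flux fell at least 3 control SD below untreated wells in both duplicates, with normal baseline fluorescence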;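 further: 0% = blank wells without stimulus and 100% = stimulated no-compound controls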
Target sequence (P35561 whole entry, looked up): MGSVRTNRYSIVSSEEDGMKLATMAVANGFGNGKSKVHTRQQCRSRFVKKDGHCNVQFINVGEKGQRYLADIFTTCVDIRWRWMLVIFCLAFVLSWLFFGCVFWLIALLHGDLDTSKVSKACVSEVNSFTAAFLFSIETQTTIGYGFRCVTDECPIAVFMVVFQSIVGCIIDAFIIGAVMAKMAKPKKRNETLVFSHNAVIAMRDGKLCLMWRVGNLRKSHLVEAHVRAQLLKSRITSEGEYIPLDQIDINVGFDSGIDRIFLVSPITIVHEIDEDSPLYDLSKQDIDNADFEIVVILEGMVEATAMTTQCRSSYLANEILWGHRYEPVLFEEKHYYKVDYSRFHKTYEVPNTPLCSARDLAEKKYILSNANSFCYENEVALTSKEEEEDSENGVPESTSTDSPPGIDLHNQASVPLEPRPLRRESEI
HEK293 ctr – counter-screen for Kir2.1 inhibitors: effect in parental HEK293 cells. AID 2105. 2,300 tested, 19% active. shares compounds with KCNQ2 pot. FluxOR signal as % of negative control (100 = no effect), % at 10 µM. FluxOR thallium flux fluorescence; 0% = unstimulated blank wells;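 active means dye signal at least 3 control SD above or below untreated wells in both duplicates, raw fluorescence within 3, either direction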;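 further: percent is based on the flux ratio of peak minus minimum fluorescence over baseline F0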
CHO-K1 Tl ctr – counter-screen for KCNQ2 potentiators: effect in parental CHO-K1 cells; shares compounds with KCNQ2 pot; FluxOR thallium flux fluorescence; zero = vehicle mean+3SD, 100% = vehicle-minus-blank window; activity increase over 3SD of controls, % at 10 µM; 1,200 tested, 43% active; AID 2282;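 active means signal rise of at least 3 SD above the untreated control mean, in both duplicate wells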;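 further: counter screen of KCNQ2 potentiator hits so any rise reflects channel-independent effects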
KCNQ1 pot spec – selectivity of KCNQ2 potentiators: effect on human KCNQ1. activation over 3SD threshold, % at 10 µM. AID 2283. shares compounds with KCNQ2 pot. CHO KCNQ1 stable, FluxOR thallium flux fluorescence; beyond 3SD, as % of vehicle-control signal. 1,200 tested, 28% active;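 active means fluorescence ratio rise of at least 3 SD of vehicle wells above their mean, in both replicate wells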;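 further: 0% = vehicle mean plus 3 SD and 100% = vehicle minus unstimulated blank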
KCNQ2 pot conf – rat KCNQ2 channel potentiator confirmation. 1,200 tested, 68% active. CHO-KCNQ2 cells, FluxOR thallium flux fluorescence. shares compounds with KCNQ2 pot. AID 2287. potentiation, less the hit threshold, % at 10 µM;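 active means fluorescence ratio rising 3 SD or more over the vehicle control mean in both replicates, plus primary screen hit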;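 further: peak minus minimum thallium fluorescence divided by baseline after K/Tl stimulus; 0% = vehicle mean plus 3 SD and 100% = vehicle minus unstimulated blank difference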
Kir2-1 sel – mouse Kir2.1 off-target activity of KCNQ2 potentiators | AID 2345 | shares compounds with KCNQ2 pot | 1,200 tested, 2% active | activity over 3SD threshold, % at 10 µM | HEK293 Kir2.1, FluxOR thallium flux fluorescence;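 active means fluorescence ratio rise of at least 3 SD above the vehicle-control mean, seen in both replicates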;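 further: 0% = vehicle mean plus 3 SD and 100% = vehicle minus no-stimulus blank window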
KCNQ2 W236L pot – potentiates the retigabine-insensitive rat KCNQ2 W236L mutant channel | 940 tested, 10% active | current increase over 3SD of negative controls (%), hits give high values, % at 25 µM | CHO KCNQ2-W236L, automated patch clamp current | shares compounds with KCNQ2 pot;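 active means current increase at least 3 SD of the untreated controls above them in both duplicate recordings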
* hit, by the source's call.

What do the screens show for `CC1=NN(C(=O)c2ccccc2Cl)C(O)(c2cccnc2)C1` (centres undefined)?
KCNQ2 pot: 3.7; KCNQ2 block: inactive

Results for O=C(CN1CCC(Cc2ccccc2)CC1)NCCc1ccc(F)cc1 ?
KCNQ2 pot: 16*; KCNQ2 block: inactive; CHO-K1 Tl ctr: 69*; KCNQ1 pot spec: -19; KCNQ2 pot conf: 56*; Kir2-1 sel: -90; KCNQ2 W236L pot: inactive

Results for O=C(Nc1ccccc1N1CCOCC1)c1cc2c(s1)CCCCC2 ?
KCNQ2 block: inactive

What do the screens show for `CC(C)(CCl)C(=O)Nc1ccnc(-c2ccncc2)n1`?
KCNQ2 pot: 1.1; KCNQ2 block: inactive

Results for Cc1cc(C)c(C)c(OCCCCN(C)Cc2ccccc2)c1 ?
KCNQ2 block: inactive; Kir21 conf inh: 26%*; HEK293 ctr: inactive

Results for CN1CCN(Cc2cccc(Oc3ccccc3)c2)CC1 ?
KCNQ2 pot: 0.44; KCNQ2 block: inactive

Results for CCCCN(C)C(=O)c1ccc2c(c1)S(=O)(=O)c1ccccc1C2=O ?
KCNQ2 pot: 1.4; KCNQ2 block: inactive

How did O=C(Nc1ccc(Oc2ccc3ccccc3c2)cc1)c1ccco1 do in these assays?
KCNQ2 pot: 11*; KCNQ2 block: inactive; Kir21 conf inh: inactive; HEK293 ctr: inactive; CHO-K1 Tl ctr: 10*; KCNQ1 pot spec: 10*; KCNQ2 pot conf: 28*; Kir2-1 sel: -17; KCNQ2 W236L pot: 7.7%*

What do the screens show for `O=C(Nc1cc(Sc2nc3ccccc3s2)cc([N+](=O)[O-])c1)c1ccccc1`?
KCNQ2 block: inactive

What do the screens show for `NNc1nc2ccccc2c(=O)n1Cc1ccccc1`?
KCNQ2 block: inactive

How did Cc1ccccc1-c1nnc(NC(=O)CSc2nc3ccccc3s2)s1 do in these assays?
KCNQ2 block: inactive

How did Cc1cccc(CSCCNC(=O)COc2ccc(Cl)cc2)c1 do in these assays?
KCNQ2 block: inactive

How did Cc1ccc(NC(=O)CN(c2ccccc2)S(=O)(=O)N(C)C)cc1C do in these assays?
KCNQ2 block: inactive

What do the screens show for `COC(=O)c1c(-c2ccc(F)cc2)csc1NC(=O)C1CCCO1` (centres undefined)?
KCNQ2 pot: 0.46; KCNQ2 block: inactive

Results for COC(=O)CNC(=O)c1sc2ncn(CC(=O)Nc3ccc(C)c(Cl)c3)c(=O)c2c1C ?
KCNQ2 pot: 0.01; KCNQ2 block: inactive

How did COC(=O)c1ccc(NC(=S)NC2CCc3ccccc32)cc1 (centres undefined) do in these assays?
KCNQ2 block: inactive

How did O=C1c2ccccc2C(=O)N1CCCCN(C(=O)c1cc2ccccc2oc1=O)c1ccc(F)cc1F do in these assays?
KCNQ2 pot: 1.9; KCNQ2 block: inactive

How did CCCCc1ccc(NC(=O)C2CCCC2)cc1 do in these assays?
KCNQ2 pot: 7*; KCNQ2 block: inactive; Kir21 conf inh: inactive; HEK293 ctr: inactive; CHO-K1 Tl ctr: 109*; KCNQ1 pot spec: -9; KCNQ2 pot conf: -2; Kir2-1 sel: -38; KCNQ2 W236L pot: inactive

How did COc1ccc2oc(C(=O)OCC(=O)N(C)CC(=O)Nc3ccc(C)cc3)c(C)c2c1 do in these assays?
KCNQ2 pot: 7.4*; KCNQ2 block: inactive; Kir21 conf inh: inactive; HEK293 ctr: inactive; CHO-K1 Tl ctr: 32*; KCNQ1 pot spec: -11; KCNQ2 pot conf: -5; Kir2-1 sel: -33

How did CCN(CC)CCNC(=O)c1cc(-c2ccco2)nc2ccccc12 do in these assays?
KCNQ2 pot: 0.72; KCNQ2 block: inactive

How did Cc1c(-c2ccccc2)cnc2c(C)cccc12 do in these assays?
KCNQ2 block: inactive

What do the screens show for `CC(NC(=O)c1ccncc1)C(C)(C)C` (centres undefined)?
KCNQ2 pot: 16*; KCNQ2 block: inactive; Kir21 conf inh: inactive; HEK293 ctr: inactive; CHO-K1 Tl ctr: -15; KCNQ1 pot spec: -18; KCNQ2 pot conf: -18; Kir2-1 sel: -39

What do the screens show for `Cc1ccc(OCCC(=O)OCC(=O)Nc2c(C)nn(-c3ccccc3)c2C)cc1`?
KCNQ2 pot: 1.8; KCNQ2 block: inactive

How did CC(=O)c1cn(S(=O)(=O)c2ccccc2)c2ccccc12 do in these assays?
KCNQ2 pot: 0.82; KCNQ2 block: inactive

Results for O=[N+]([O-])c1cc(C(F)(F)F)ccc1Sc1ccc2ccccc2n1 ?
KCNQ2 block: inactive

How did COc1ccc(C2=C(CC(=O)O)C(=O)CC2)cc1 do in these assays?
KCNQ2 block: inactive

What do the screens show for `COC(=O)c1cc(-c2cccs2)nn1-c1ccccc1`?
KCNQ2 pot: 0.05; KCNQ2 block: inactive

What do the screens show for `CC(=O)OC1C(N2CCCCC2)c2c(ccc(/C=C/C(=O)N3CCCCC3)c2O)OC1(C)C` (centres undefined)?
KCNQ2 pot: 0.02; KCNQ2 block: inactive

What do the screens show for `CN(C)c1ccc(-c2sc(Nc3ccccc3)n[n+]2-c2ccc(F)cc2)cc1`?
KCNQ2 block: inactive

What do the screens show for `Cc1ccc(-c2csc(=S)[nH]2)cc1`?
KCNQ2 pot: 22*; KCNQ2 block: inactive; Kir21 conf inh: inactive; HEK293 ctr: 538%*; CHO-K1 Tl ctr: -23; KCNQ1 pot spec: 23*; KCNQ2 pot conf: 84*; Kir2-1 sel: 11*; KCNQ2 W236L pot: inactive

How did Cc1cccc(C(=O)NNC2=C(C(=O)C(F)(F)F)CCC2)c1O do in these assays?
KCNQ2 pot: 6.6*; KCNQ2 block: inactive; Kir21 conf inh: inactive; HEK293 ctr: inactive; CHO-K1 Tl ctr: -7; KCNQ1 pot spec: -16; KCNQ2 pot conf: 33*; Kir2-1 sel: -44; KCNQ2 W236L pot: inactive

How did Cc1ccc(S(=O)(=O)Oc2ccccc2/C=N/N=C(N)N)cc1 do in these assays?
KCNQ2 block: inactive; Kir21 conf inh: 46%*; HEK293 ctr: inactive

What do the screens show for `COc1cccc(CNC(=O)C2CCN(S(=O)(=O)c3ccc(Br)s3)CC2)c1`?
KCNQ2 pot: 7.3*; KCNQ2 block: inactive; Kir21 conf inh: inactive; HEK293 ctr: inactive; CHO-K1 Tl ctr: -5; KCNQ1 pot spec: -23; KCNQ2 pot conf: 9.6*; Kir2-1 sel: -48; KCNQ2 W236L pot: inactive

How did Nc1nc2ccccc2n1CCOc1ccc(Br)cc1 do in these assays?
KCNQ2 block: inactive; Kir21 conf inh: 20%*; HEK293 ctr: 130%*
